These results are taken from PubChem BioAssay (NCI).

The panel holds about 83,000 compounds, 20% with a hit somewhere; the sample as a whole holds those more often.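 Method: cells in 96-well plates; compound added at one concentration; 48 h incubation; percent growth measured; values under 10 scored active.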 Unmarked numbers belong to inactive results. Active and inactive are the calls of the source.

The subject of this experiment is UACC-62 melanoma. As to the kind of experiment: NCI-60 one-dose screen, 48 h (100 = growth as untreated, 0 = no growth, -100 = all killed). The settings on record: 10 µM unless noted. As to the method:
Growth inhibition of the UACC-62 human tumor cell line is measured as a screen for anti-cancer activity. Cells are grown in 96 well plates and exposed to the test compound for 48 hours. Compounds are tested at a single concentration, which is 10^-5 M for most compounds. The reported endpoint is percent growth (GI% or GIPRCNT), where numbers from 0 - 100% represent growth inhibition, and numbers from -100% - 0 represent cell death. For example, a value of 40 represents 60% growth inhibition. A value of 0 means no net growth occurred over the course of the experiment. A value of -40 indicates 40% of cells at the beginning of the experiment died by the end of the experiment. A value of -100 means all cells are dead at the end of the experiment.
NCI-60 Human Tumor Cell Lines Screen was performed using the standard one-dose NCI protocol, which is described in more detail at https://dtp.cancer.gov/discovery_development/nci-60/default.htm.
Compounds with GIPRCNT values below 10 were considered active. Activity score was based on GIPRCNT using the following formula: […]
Score is 0 for GIPRCNT values of 100 or above, 50 for GIPRCNT values of 0, and 100 for GIPRCNT values of -100.
For `O=C1N(c2ccccc2)C(=S)N[C@]12[C@H](c1ccccc1)C1CCCN1[C@]21C(=O)NC2C=CC(Cl)=C[C@H]21` (stereo not given in full), the growth was 82.7%.

For `O=C(Nc1ccccc1)c1sc(-c2cccc(C(F)(F)F)c2)cc1O`, the growth is 23.3%.

`Nc1ccc(CCCCc2ccccc2)c(Cl)c1`: the growth is 93.4%.

`CC(C)c1ccc(C(=O)OC(=O)c2ccc(C(C)C)cc2)cc1`: the growth is 99.4%.

Turning to `Fc1ccc(Nc2nc3nonc3nc2Nc2ccc(F)cc2)cc1`, the growth was 3.98% (active).

Take `O=C1C=CC(=Nc2cc(Br)c(O)c(Br)c2)C=C1`: the growth was 67.6%.

For the compound `CCNCCNc1cc(-c2ccc(C(=O)OC)cc2)c(C#N)c2nc3ccccc3n12`, the growth was -17.7% (active).

On to `NS(=O)(=O)c1cnccc1-n1ccc(=O)c(S(N)(=O)=O)c1`, for which the growth was 96.9%.

In the case of `C=C1c2c(C)nn(-c3ccc(O)cc3)c2N(C)C23C[C@@H]1C1(C)c4c(C)nn(-c5ccc(O)cc5)c4N(C)C(C)(C[C@H]12)C3` (stereo not given in full), the growth is 32.7%.

In the case of `COc1ccc(/C(C)=C(\c2ccc(Cl)cc2)c2ccc(OCCN3CCCCC3)cc2)cc1F`, the growth is -33% (active).

In the case of `Cc1cc2c(F)c(Oc3ncnc(Nc4ccc(N5C[C@@H](C)N[C@@H](C)C5)cc4)c3C#N)cc(F)c2[nH]1`, the growth is 85.8%.

For `CCN(CC)CC(=O)Nc1cccc(C(=O)OC(C)C)c1`, the growth is 102%.

Regarding `CCOC(=O)c1c(C)nc2c(c1N)/C(=C/c1ccc(OC)cc1)C(=O)N2Cc1ccc(F)cc1`, the growth is -78.2% (active).

With `[2H]c1nc(Nc2ncc(F)c(-c3cc(F)c4nc(C)n(C(C)C)c4c3)n2)c([2H])c([2H])c1CN1CCN(C([2H])([2H])C([2H])([2H])[2H])CC1`, the growth was 73.3%.

On to `NC(N)=N/N=C(/c1ccccc1)c1ccc(N)cc1`, for which the growth is 91.2%.

Take `NS(=O)(=O)Oc1ccc(-c2sc3cc(O)ccc3c2C(=O)c2ccc(OCCN3CCCCC3)cc2)cc1`: the growth is -47.2% (active).

On to `CN1CCN(C(=O)[C@@]2(C)CC[C@]3(C)CC[C@]4(C)C(=CC[C@@H]5[C@@]6(C)C/C(=C/c7ccncc7)C(=O)C(C)(C)[C@@H]6CC[C@]54C)[C@@H]3C2)CC1`, for which the growth was 37.8%.

As to `O=C(Nc1ccccc1Cl)OCCN1CCOCC1`, the growth is 101%.

Take `CCN(CC)CCOc1ccc(/C(=C(\C)c2ccc(F)c(OC)c2)c2ccc(Cl)cc2)cc1`: the growth was -44.8% (active).

As to `COc1ccc2cc(-c3ccc(C(=O)NN)c(C)n3)ccc2c1`, the growth is 82.1%.

For the compound `Nc1nc(I)c2ncn(C3OC(CO)C(O)C3O)c2n1` (stereo not given), the growth was 90.4%.

Turning to `c1ccc([P+](CCCc2n(Cc3ccc4ccccc4c3)c3ccccc3[n+]2Cc2ccc3ccccc3c2)(c2ccccc2)c2ccccc2)cc1`, the growth is 37.8%.

On to `CC1=CC(=O)C(C(C)C)=CC1=Nc1cc(Br)c(O)c(Br)c1`, for which the growth was 22.7%.

In the case of `Cc1ccc(/C(=N\N=C(N)N)c2ccccc2)cc1`, the growth is 20.7%.

As for `CN1C(=O)CCC(N2C(=O)c3cccc(NCCOCCOCCNC(=O)c4cc5c(o4)C(=O)c4ccccc4C5=O)c3C2=O)C1=O` (stereo not given), the growth was -91% (active).

As to `COc1cc(-c2cc(-c3ccc(Nc4nc(Nc5ccccc5)nc(Nc5ccc(Cl)cc5)n4)cc3)nc(N)n2)cc(OC)c1OC`, the growth is 49.7%.

In the case of `CN=C1C=CC(=C(c2ccc(N(C)C)cc2)c2ccc(N(C)C)cc2)C=C1`, the growth is -50.2% (active).

In the case of `COc1ccc(/C=N/NC(=O)Cn2c(-c3ccc(S(C)(=O)=O)cc3)nc3cc(Cl)ccc32)cc1`, the growth was 26.1%.

For the compound `O=C(Nc1ccccn1)[C@H](O)[C@@H](O)C(=O)N1CCOCC1`, the growth is 108%.

Consider `O=C1CSC(c2ccccc2)N1c1ccccc1` (stereo not given), for which the growth is 103%.

For `COc1cc2c(O)n(CCCn3ccnc3)c3c4cnc5cccc(c(=O)c3c2cc1OC)c54`, the growth is 15%.

Regarding `N#Cc1c(NC(=O)c2ccccc2I)sc2c1CCCC2`, the growth is 38%.

`COc1cc2c(=O)n(CCCn3ccnc3)c3c4cc5c(cc4ccc3c2cc1OC)OCO5`: the growth is -50.9% (active).

With `CC1(C)N=C(N)N=C(N)N1c1cccc(CN)c1`, the growth was 95.9%.

As to `COC1(CC[C@@H](C)COC2OC(CO)C(O)C(O)C2O)O[C@H]2C[C@H]3[C@@H]4CC=C5C[C@@H](OC6OC(CO)C(OC7OC(C)C(O)C(O)C7O)C(O)C6OC6OC(C)C(O)C(O)C6O)CC[C@]5(C)[C@H]4CC[C@]3(C)[C@H]2[C@@H]1C` (stereo not given in full), the growth is -92.1% (active).

For `C=CCOc1cccc(/C=C2\SC(=Nc3ccc(O)cc3)NC2=O)c1`, the growth was 34.7%.

`O=C1NC(=S)S/C1=C\N1N=C(c2ccc(Cl)cc2)CC1c1ccc(F)cc1` (stereo not given): the growth was 73.6%.

Regarding `CCN1CCN(c2ccc(Nc3cc(-c4cccnc4Nc4c(Cl)c(OC)cc(OC)c4Cl)ncn3)cc2)CC1`, the growth was 85.9%.

On to `COc1ccc(-c2nc3sc4c(c3c(=O)[nH]2)CCCC4)c2ccccc12`, for which the growth is 24.4%.

Take `C=C1C(=O)O[C@H]2[C@H]1CC/C(Cn1cc(CNCCc3c[nH]c4ccccc34)nn1)=C\CC[C@@]1(C)O[C@@H]21`: the growth is 84.7%.
